# Measurements from PubChem BioAssay (NCATS).
# Inconclusive results are not listed. Calls of active or inactive are those of the source. Calls follow the shape of the dose curve; as a rule, active = well fitted inhibition curve with a large enough effect; inconclusive = small, poorly fitted or top-dose-only effect; inactive = no such curve, though single readings can be large or run the other way.
# Target: Rap guanine nucleotide exchange factor 3 (Homo sapiens) (UniProt O95398)
# Assay: Counterscreen qHTS for antagonist of cAMP-regulated guanine nucleotide exchange factor 3 (EPAC1) (AID 1645888);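 also: fluorescence loss as bound BODIPY-GDP is released from Rap1B; % of control where 0% means no effect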
# Details: Rap1B-BODIPY-GDP nucleotide exchange, fluorescence; series mostly up to 154 µM; activity change, negative = inhibition: at the top concentration
# In short: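 Rap1B-BODIPY-GDP 250 nM + GDP 50 uM; cpds 7-pt, final 9.74 nM–152 uM (activator mode) or from 7.32 nM upwards (inhibitor mode); RT; FI 480/540 nm at 5 and 30 min, then ± cAMP, reread.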
# Sequence of Rap guanine nucleotide exchange factor 3 (Homo sapiens) (O95398 whole entry, looked up): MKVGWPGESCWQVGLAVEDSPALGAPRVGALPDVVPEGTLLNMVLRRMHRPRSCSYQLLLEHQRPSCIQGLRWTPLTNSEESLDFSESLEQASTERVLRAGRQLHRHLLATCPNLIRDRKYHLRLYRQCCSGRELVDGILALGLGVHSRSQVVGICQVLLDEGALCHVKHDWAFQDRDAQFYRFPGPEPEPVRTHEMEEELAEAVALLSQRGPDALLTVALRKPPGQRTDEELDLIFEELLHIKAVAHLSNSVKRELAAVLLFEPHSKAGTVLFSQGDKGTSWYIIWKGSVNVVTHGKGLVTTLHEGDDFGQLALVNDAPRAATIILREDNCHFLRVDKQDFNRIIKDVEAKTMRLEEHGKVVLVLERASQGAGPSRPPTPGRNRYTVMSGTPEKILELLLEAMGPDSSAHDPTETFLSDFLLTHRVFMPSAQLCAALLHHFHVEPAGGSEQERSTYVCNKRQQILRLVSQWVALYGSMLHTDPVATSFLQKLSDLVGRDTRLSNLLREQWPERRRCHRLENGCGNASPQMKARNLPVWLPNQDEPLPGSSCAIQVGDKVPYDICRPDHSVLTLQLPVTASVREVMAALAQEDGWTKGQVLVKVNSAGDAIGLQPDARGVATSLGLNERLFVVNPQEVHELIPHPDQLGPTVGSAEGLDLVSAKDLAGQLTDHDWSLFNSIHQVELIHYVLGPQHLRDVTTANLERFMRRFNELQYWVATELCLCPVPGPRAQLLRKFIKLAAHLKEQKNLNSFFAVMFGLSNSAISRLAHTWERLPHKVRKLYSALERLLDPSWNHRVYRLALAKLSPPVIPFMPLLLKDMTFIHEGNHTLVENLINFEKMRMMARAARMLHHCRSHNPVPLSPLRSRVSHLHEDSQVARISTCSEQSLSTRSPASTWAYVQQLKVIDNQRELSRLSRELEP
row,Compound,"activity change, negative = inhibition"
1,COc1ccc2ccccc2c1C(=O)/C=C\c1ccoc1,-15.3% (inactive)
2,Oc1ccc(-c2c(-c3ccsc3)sc3ccccc23)cc1,-8.26% [at 30.8 µM] (inactive)
3,CC(C)CC1C(=O)N(Cc2cn(CCC3OCCO3)nn2)CCS(=O)(=O)N1Cc1ccc(-c2ccc(F)cc2)cc1 (stereo not given),-16% [at 30.8 µM] (inactive)
4,CC(CCc1ccccc1)NC(=O)C1CCN(C(=O)c2sccc2-n2cccc2)CC1 (stereo not given),5.05% (inactive)
5,O=C1C=C(N2CCCCC2)c2ccccc2C1=O,-3.66% [at 30.8 µM] (inactive)
6,COc1ccc(-n2nnnc2SCC(=O)c2ccc(O)c(O)c2)cc1,-2.56% (inactive)
7,COC1C(CO)OC(n2c3c(Cl)cccc3c3c4c(c5c6cccc(Cl)c6[nH]c5c32)C(=O)NC4=O)C(O)C1O (stereo not given),-4.72% (inactive)
8,COc1ccc(-c2nn(-c3ccccc3)cc2/C=N/n2cnnc2)cc1OC,19.4% (inactive)
9,C#CCOCCOCCOCCNc1nc(N2CCN(C(=O)[C@H](Cc3cc4ccccc4[nH]3)n3cc([C@@H](N)Cc4ccc(O)cc4)nn3)CC2)nc(N2CCN(C(=O)[C@H](Cc3cc4ccccc4[nH]3)n3cc([C@@H](N)CC(C)C)nn3)CC2)n1,-28.3% [at 30.8 µM] (inactive)
10,COc1ccc(CCNC(=O)CSc2nc3nc(C)c(Cc4ccc(C)cc4)c(C)n3n2)cc1OC,23.1% (inactive)
11,Cc1cccc(C(=O)Nc2cccc(C(=O)OCc3cc(=O)n4c5c(sc4n3)CCCC5)c2)c1,35.1% (inactive)
12,CN(C)C(CNS(=O)(=O)c1ccc(Cl)cc1)c1cccnc1 (stereo not given),17.9% (inactive)
13,O=C(O)c1[nH]c2ccccc2c1C(c1cc(Cl)cc([N+](=O)[O-])c1O)c1c(C(=O)O)[nH]c2ccccc12,6.67% (inactive)
14,Cn1c(SCc2c(Cl)cccc2Cl)nnc1-c1ccc2nonc2c1,-10.9% [at 30.8 µM] (inactive)
15,COc1cc2c(cc1OC)C(c1ccccc1)N(C(=O)c1ccco1)CC2 (stereo not given),1.11% (inactive)
16,NNc1nc2c(Cl)cccc2s1,-19.2% (inactive)
17,CC1CCN(c2ccc3c(c2)S(=O)(=O)c2ccccc2C3=O)CC1,17.8% (inactive)
18,COc1ccc(-c2n[nH]c3c2C(c2ccc(Cl)cc2Cl)NC3=O)cc1 (stereo not given),16.3% (inactive)
19,COc1cc(NC(=S)NCCC(c2ccccc2)c2ccccc2)cc(OC)c1,11% [at 30.8 µM] (inactive)
20,O=C(Cc1ccccc1Cl)Nc1ccc(S(=O)(=O)Nc2nccs2)cc1,6.72% (inactive)

row,Compound,"activity change, negative = inhibition"
1,Cc1ccc(S(=O)(=O)N2[C@@H](c3ccc(Br)cc3)C(C(=O)O)=CC[C@H]2c2ccc(Cl)c(Cl)c2)cc1,24.9% (inactive)
2,CC1CC1C(=O)OCC(=O)NNC(=O)COc1ccc(Br)cc1 (stereo not given),26.9% [at 30.8 µM] (inactive)
3,Cc1cn2c(=O)cc(COC(=O)c3ccc(NC(=O)C(C)Oc4ccccc4)cc3)nc2s1 (stereo not given),7.49% (inactive)
4,Cc1ccc(OCCn2cccn2)c(C)c1,-0.285% (inactive)
5,Cc1ccc2c(c1)c1c(c(=O)n(-c3cccc(Cl)c3)c(=O)n1C)n2C,7.79% (inactive)
6,Cn1c2ccccc2c2cc(/C=N/NC(=O)c3cc(O)ccc3O)ccc21,-0.77% [at 30.8 µM] (inactive)
7,CCSc1nc2ccccc2c(=O)n1C1CCOC(C)(C)C1 (stereo not given),-3.03% (inactive)
8,Cn1c(=O)c2c(-c3ccccc3Br)n(CCc3ccccc3)cc2n(C)c1=O,5.89% (inactive)
9,CCCc1[nH]nc2c1C(c1cccnc1)C(C#N)=C(N)O2 (stereo not given),-9.67% [at 30.8 µM] (inactive)
10,CCc1ccccc1Oc1nc(NC(C)C)nc2ccsc12,-29.4% [at 30.8 µM] (inactive)
11,CCCOC(=O)c1c(-c2ccccc2)c(-c2ccccc2)nn(C)c1=O,-15.5% (inactive)
12,CCN1/C(=C/C(C)=C/c2sc3ccccc3[n+]2CC)Sc2ccccc21,12.4% [at 30.8 µM] (inactive)
13,Cc1ccc(NC(=O)C2CCN(S(=O)(=O)c3ccc4c(c3)OCCCO4)CC2)nc1,13.4% [at 30.8 µM] (inactive)
14,NC(=O)C1CCN(C(=O)Nc2csc3ccccc23)CC1,18.5% (inactive)
15,OC1CCN(c2c3c(nc4cc(-c5cccc(F)c5)nn24)CCCC3)CC1,26.7% (inactive)
16,CCN1C(=O)/C(=C/c2ccc(N3CCCC3)cc2)NC1=S,97.9% [at 30.8 µM] (inactive)
17,CC1(C)OCC(C2CC(c3ccccc3)NS(=O)(=O)O2)O1 (stereo not given),22% (inactive)
18,C/C(=N\N1C(=O)c2ccccc2NC1c1ccco1)c1ccccc1O (stereo not given),11.4% (inactive)
19,O=C(O)CCn1cc(/C=C2\NC(=S)N(c3ccccc3)C2=O)c(-c2ccc(Br)cc2)n1,16.4% (inactive)
20,CC1(C)CC(=O)C=C(c2ccc(F)cc2OCc2ccccc2)C1,-15.3% (inactive)
